Measured values from PubChem BioAssay (NCI).
The panel holds about 83,000 compounds, 20% with a hit somewhere; the sample as a whole holds those more often.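 For each line, cells grew in 96-well plates with the test compound present at a single concentration for 48 hours.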 Values without a mark were called inactive. The source made the active and inactive calls. How the source made its calls: active means growth percent below 10; inactive means the rest.

Legend:
Assay in all cases: NCI-60 one-dose screen, 48 h (100 = growth as untreated, 0 = no growth, -100 = all killed)
HCT-15 colon = details: 10 µM unless noted
HT29 colon = details: 10 µM unless noted
SNB-19 CNS = details: 10 µM unless noted
U251 CNS = details: 10 µM unless noted
PC-3 prostate = details: 10 µM unless noted
SK-MEL-5 melanoma = details: 10 µM unless noted
UACC-62 melanoma = details: 10 µM unless noted
LOX IMVI melanoma = details: 10 µM
SK-MEL-28 melanoma = details: 10 µM unless noted

| Compound | growth (HCT-15 colon) | growth (HT29 colon) | growth (SNB-19 CNS) | growth (U251 CNS) | growth (PC-3 prostate) | growth (SK-MEL-5 melanoma) | growth (UACC-62 melanoma) | growth (LOX IMVI melanoma) | growth (SK-MEL-28 melanoma) |
| --- | --- | --- | --- | --- | --- | --- | --- | --- | --- |
| COc1c(F)ccc(C(=O)Nc2ccc3nc(NC(=O)C4CCCN(S(=O)(=O)c5cccc(C(F)(F)F)c5)C4)sc3c2)c1F (stereo unspecified) | 69.1% | 83.2% | 72.6% | 69.8% | 50.3% | 89.3% | 83.3% | 86.5% | 98.2% |
| CC(=O)c1cc(C(=O)c2ccccc2)n2c1ccc1ccccc12 | 104% | 109% | 98% | 106% | 81% | 104% | 86.9% | 96.7% | 122% |
| COc1c(F)ccc(C(=O)Nc2ccc3nc(NC(=O)C4CCCN(S(=O)(=O)c5ccc(C(F)(F)F)cc5)C4)sc3c2)c1F (stereo unspecified) | 85.7% | 79.1% | 83.8% | 76% | 57.7% | 84.9% | 65.8% | 83.3% | 92.3% |
| Cn1cc(-c2cc3nc(-c4cn(C)c5ncccc45)cc(N)n3n2)c2ccccc21 | 9.76% (active) | -6.2% (active) | 37.7% | -8.69% (active) | 27.2% | -69.3% (active) | -0.244% (active) | -56.8% (active) | -22.5% (active) |
| COc1ccc(-c2nc3cc(C)ccc3n2CC(=O)N=Nc2c(O)[nH]c3ccccc23)cc1 | -64.7% (active) | -28.2% (active) | 19.1% | 5.59% (active) | 8.89% (active) | -93% (active) | -37.2% (active) | -63.5% (active) | -57.5% (active) |
| O=c1oc2ccc(Br)cc2cc1C1=CSc2nc3sc4c(c3c(=O)n2N=C1)CCCC4 | 95.1% | 108% | 97% | 99.3% | 76.7% | 96.9% | 71.7% | 86.4% | 105% |
| COc1ccc(C(=O)/C=C/c2ccc(Cl)c(Cl)c2)cc1S(N)(=O)=O | -37.9% (active) | -50.3% (active) | 5.07% (active) | -95.8% (active) | 10.1% |  | -4.38% (active) | -69% (active) | -33.7% (active) |
| COc1cc2oc(-c3cccc(NC(=O)[C@H](Cc4ccccc4)NC(=O)OC(C)(C)C)c3)cc(=O)c2c(OC)c1OC | 17.4% | 22.8% | 40% | 36.6% | 39.7% | 17.9% | 54.6% |  | 49.9% |
| COc1ccc(/C=C/c2nc3ccccc3c(=O)n2CC(=O)Nc2ccc(Cl)cc2)cc1 | 75.2% | 38.7% | 77.4% | 10.9% | 48.3% | 89% | 73.3% | 36.5% | 93% |
| C=C1CC[C@@H]2[C@]3(C)COC(c4ccccc4)O[C@@H]3CC[C@@]2(C)[C@@H]1C/C=C1/C(=O)OCC1OC(C)=O (stereo partly specified) | -87.3% (active) | -93.1% (active) | 55.5% | -89.9% (active) | -41.4% (active) | -45.1% (active) | -82.7% (active) | -100% (active) | -86.9% (active) |
| COc1ccc(-c2ccnc(SCc3cc4ccccc4[nH]c3=O)n2)cc1 | 28.2% | 29.5% | 64% | 64.1% | 69.6% | 59.1% | 44.8% | 49.9% | 73% |
| CC1=C(C#N)C2=NNCC(c3ccccc3)=NN2C(c2ccccc2)=C1 | 104% | 114% | 97.3% | 96.2% | 106% | 106% | 96% | 109% | 109% |
| Cn1cc(-c2cc3nc(-c4cn(C)c5ncc(Br)cc45)cc(N)n3n2)c2cc(Cl)ccc21 | -77.6% (active) | -89.2% (active) | -74.2% (active) | -67.9% (active) | -62.5% (active) | -77.1% (active) | -96% (active) | -95.1% (active) | -90.7% (active) |
| Cc1ccccc1[C@H]1C(C(=O)c2ccc(Cl)cc2)C2(N[C@@H]1c1ccccc1)C(=O)Nc1ccc(Br)cc12 (stereo partly specified) | 7.15% (active) | -58.6% (active) | 38.4% | -3.71% (active) | -4.58% (active) | 35.3% | 11.2% | -95.3% (active) | 41% |
| CC12CC[C@@H]3[C@]4(C)COC(c5cn[nH]c5-c5cccc(Cl)c5)O[C@@H]4CC[C@@]3(C)[C@@H]1CC(C1=CCOC1=O)O2 (stereo partly specified) | 35.1% | 28% | 56.8% | 38.6% | 12.6% | 8.92% (active) | 26.9% | 40.3% | 36.3% |
| COc1ccc(C(=O)/C=C/c2ccccc2Br)cc1S(N)(=O)=O | -91.5% (active) | -17.2% (active) | 1.44% (active) | -95.6% (active) | 21% |  | 34.4% | -89.9% (active) | -27.7% (active) |
| CN1C(=O)/C(=C/c2ccc(C(=O)Nc3ncc(Cc4ccc(Cl)cc4Cl)s3)cc2)SC1=S | 25.7% | 19.7% | 66.6% | 72.7% | 38.9% | 17.1% | 8.83% (active) | 29.7% | 41% |
| COc1ccc(C(=O)/C=C/c2cccc(Cl)c2)cc1S(N)(=O)=O | -89.9% (active) | 0.678% (active) | 0.182% (active) | -97.1% (active) | 31.7% |  | -3.37% (active) | -87.4% (active) | -25.7% (active) |
| C=C1CC[C@@H]2[C@]3(C)COC(c4cn[nH]c4-c4ccc(F)cc4)O[C@@H]3CC[C@@]2(C)[C@@H]1C/C=C1/C(=O)OCC1O (stereo partly specified) | -56.8% (active) | -2.38% (active) | 21.6% | -83.2% (active) | 8.84% (active) | -79% (active) | -73.7% (active) | -100% (active) | -75.6% (active) |
| CN(C)CCOc1ccc(C(=O)C2[C@H](c3ccc(Cl)cc3)[C@@H](c3ccccc3)NC23C(=O)Nc2ccccc23)cc1 (stereo partly specified) | 12% | -69.3% (active) | 83.8% | 11.9% | 41.9% | 83.7% | 78.8% | -94.3% (active) | 94.6% |
| CC(=O)/C=C/c1cccc2c1C(=O)NC(C)(c1cc3cc(Br)ccc3oc1=O)N2 (stereo unspecified) | 14.6% | 27.6% | 51.8% | 18.6% |  | 13.1% | 13% | 14.8% | 58.8% |
| OCNc1ccc(-n2cnc3cc(-c4ccc(O)cc4)ccc32)cc1C(F)(F)F | 15.5% | 21.2% | 35.2% | 16.8% | 45.6% | 3.27% (active) | 33.5% |  | 27.5% |
| Cc1cnc(C(=O)NNc2nc3cc(F)ccc3n3c(C(=O)N4CC5CC(C4)N5)ccc23)cn1 | 32.4% | 41.5% | 35.2% | 22.9% | 47.2% |  | 2.81% (active) | 16% | 30.3% |
| COc1c(F)ccc(C(=O)Nc2ccc3nc(NC(=O)C4CCCN(S(=O)(=O)c5cccc(Cl)c5)C4)sc3c2)c1F (stereo unspecified) | 68.9% | 82.2% | 80.4% | 71.5% |  | 79.6% | 78.6% | 79.6% | 92.1% |
| CC12CC[C@@H]3[C@]4(C)COC(c5cn[nH]c5-c5ccc(Cl)cc5)O[C@@H]4CC[C@@]3(C)[C@@H]1CC(C1=CCOC1=O)O2 (stereo partly specified) | 36.2% | 22% | 54.5% | 50% | 19.4% | 16.5% | 33.4% | 46.2% | 39.2% |
| COc1ccc(-c2cc(C(=O)NCc3ccccc3)nn2-c2ccc(S(C)(=O)=O)cc2)cc1OC | 108% | 102% | 95.2% | 99.2% | 110% | 97.1% | 111% |  | 134% |
| Cn1nc(C(F)(F)F)cc1-c1cc(Cl)c(COc2ccc(Cl)cc2)c(-c2ccc(Cl)c(C(F)(F)F)c2)c1O | -39.5% (active) | 6.65% (active) | -11.5% (active) | -24.8% (active) | -12.3% (active) | -74.4% (active) | -86.1% (active) |  | -48.8% (active) |
| O=c1[nH]c(=O)c2c(-c3cc4ccccc4oc3=O)ccnc2[nH]1 | 81.4% | 102% | 75.5% | 19.5% | 85.4% | 89% | 82.7% | 65.3% | 115% |
| CC(C)(C)OC(=O)/C=C/c1cccc2c1C(=O)NC(C)(c1cc3cc(Cl)ccc3oc1=O)N2 (stereo unspecified) | 40.3% | 44.3% | 42.1% | 42.4% | 12.5% | 28.4% | 36% | 41.1% | 53.7% |
